Sampled rows, rich in hits. Any-hit rate of the full collection: about 3.2%.
TMEM16A inh: mouse TMEM16A channel inhibition, primary screen; Q8BHY3; HEK293 TMEM16A/YFP iodide influx fluorescence, ionomycin; normalized B-score (activity score, 25-100; higher = stronger inhibition) at 10 µM; 310,000 tested, 1.2% active; AID 588511;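 active means ratio plate-corrected score three or more library SD toward inhibition, starting fluorescence score within five deviations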;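 further: score derived from kinetic fluorescence span divided by baseline fluorescence per well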
CHT PAM: allosterically activates the human high affinity choline transporter | Q9GZV3 | CHT-expressing cells, membrane potential dye, choline EC20; stronger effect = higher value; LV-AA mutant CHT in HEK293 cells | B-score at 10 µM | 310,000 tested, 0.49% active;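 active means initial fluorescence not abnormally high and integrated response B-score, plate-corrected, over 3 SD above library mean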
Rce1 inh: blocks yeast Ras-converting enzyme | Q03530 | yeast membranes, quenched prenylated peptide cleavage fluorescence | calls only | 290,000 tested, 0.27% active | AID 2563;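 active means fall in fluorescence gain of 50% or more versus controls, with final raw signal at or below 3038400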;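 further: plate controls were neutral control wells for no effect and wells lacking membranes for full effect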
CHT block: inhibitors of human choline transporter CHT. Q9GZV3. CHT-expressing cells, membrane potential dye, choline response; stronger effect = lower value. B-score at 10 µM. 310,000 tested, 0.86% active;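 active means B-score over 3 SD under the library average, and starting fluorescence ratio not unusually high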;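 further: choline stimulus applied at its EC90 after an EC20 pre-addition; B-score computed on integrated fluorescence ratio after choline addition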
TMEM16A act: activates or potentiates the mouse TMEM16A chloride channel. Q8BHY3. HEK293 TMEM16A/YFP-H148Q/I152L, iodide quench fluorescence; stronger effect = lower value. B-score at 10 µM. 340,000 tested, 0.3% active. AID 623877;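 active means fluorescence-ratio B-score plate-corrected deviation score at least 3 library SD below zero, with starting fluorescence score within 5 deviations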;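 further: channel opened by trigger with iodide after compound preincubation; score built on the fluorescence ratio of max minus min over baseline; more negative score means more quench and so TMEM16A activation or potentiation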
Kir21 inh: blocks the mouse Kir2.1 inward-rectifier potassium channel | P35561 | HEK293-Kir2.1, FluxOR thallium flux fluorescence; stronger effect = lower value | B-score at 10 µM | 310,000 tested, 0.85% active;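 active means fluorescence ratio B-score at or below minus 3 SD of library scores, with starting-brightness B-score within 2 SD, cut at about -4.2 in these data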;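 further: channel flux triggered by added potassium and thallium sulfate stimulus; B-score of peak minus minimum fluorescence over baseline after thallium stimulus; more negative B-score means stronger Kir2.1 block with less thallium influx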
Target sequence (P35561 whole entry, looked up): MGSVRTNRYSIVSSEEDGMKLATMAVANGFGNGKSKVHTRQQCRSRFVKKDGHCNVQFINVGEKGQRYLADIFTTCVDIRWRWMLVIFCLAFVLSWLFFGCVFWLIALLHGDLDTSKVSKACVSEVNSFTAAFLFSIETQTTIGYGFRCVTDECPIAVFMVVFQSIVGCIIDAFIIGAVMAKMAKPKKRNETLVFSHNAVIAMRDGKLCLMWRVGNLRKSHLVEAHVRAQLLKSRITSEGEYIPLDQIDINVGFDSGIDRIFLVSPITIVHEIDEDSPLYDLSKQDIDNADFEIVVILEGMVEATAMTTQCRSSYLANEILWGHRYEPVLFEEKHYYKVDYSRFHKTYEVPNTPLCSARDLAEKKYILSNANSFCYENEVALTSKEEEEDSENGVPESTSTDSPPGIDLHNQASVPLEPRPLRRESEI
CHT inh conf: human CHT inhibition, confirmatory screen. shares compounds with CHT block. CHT-expressing cells, choline membrane potential dye; LV-to-AA substituted CHT, HEK293 cells. CHT activity remaining % of control (stronger effect = lower value), % at 10 µM. 2,400 tested, 70% active. AID 493221;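 active means choline transporter activity left, mean of duplicates at 10 µM, below buffer-only control mean minus 3 SD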;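 further: depolarization triggered by choline at its EC90 following an EC20 pre-addition; 0% = hemicholinium-3 full block and 100% = buffer-only control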
HEK293 CHT ctr: counter-screen for CHT inhibitors: effect in parental HEK293 cells. shares compounds with CHT block. membrane potential dye, choline response; active = decrease or increase beyond buffer ±3SD. membrane potential ratio readout (active if shifted either direction beyond buffer ±3SD; no single direction) at 10 µM. 2,400 tested, 4% active. AID 493222;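 further: parental cells lack the transporter so any hit is non-specific; ratio is peak minus trough fluorescence over baseline after EC90 choline challenge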
* hit, by the source's call; i = inactive; / = no result given.

SMILES | TMEM16A inh | CHT PAM | Rce1 inh | CHT block | TMEM16A act | Kir21 inh | CHT inh conf | HEK293 CHT ctr
CC1CC(C)CN(CCCNC(=O)c2ccc3c(c2)N(Cc2ccccc2)C(=O)c2ccccc2S3=O)C1 (configuration not stated) | i | i | i | i | i | -1.65 | / | /
CC(C)(C)C(=O)NC1CCN(CC(=O)Nc2ccc3c(c2)OCO3)CC1 | i | i | i | i | i | -1.07 | / | /
CCOc1ccc(CCNC(=O)c2cnc(C)cn2)cc1OCC | i | i | i | i | i | -1.55 | / | /
Fc1ccccc1-c1csc(=Nc2cccnc2)n1CCCn1ccnc1 | i | i | i | -6.84* | i | -1.14 | 47.6%* | i
CC(=O)Oc1ccc(C(=O)NCc2ccco2)cc1 | i | i | i | i | i | 0.7 | / | /
O=Cc1c(OCc2ccccc2)ccc2ccccc12 | i | i | i | i | i | 0 | / | /
COCCNc1c(-c2ccc(OC)cc2)nc2ccc(Cl)cn12 | i | i | i | -9.61* | i | -0.68 | i | i
CCOC(=O)C1CCN(S(=O)(=O)c2ccc(C)cc2)CC1 | i | i | i | i | i | -0.05 | / | /
COc1ccc(N2C(=O)CC(N(Cc3ccco3)C(=O)CCC(=O)O)C2=O)cc1 (configuration not stated) | i | i | i | -6.36* | i | -0.83 | i | i
Cn1cc(S(=O)(=O)N2CCCC(C(=O)O)C2)cn1 (configuration not stated) | i | i | i | i | i | -1 | / | /
O=C(NNC(=O)c1cccc(S(=O)(=O)N2CCN(c3ccccc3)CC2)c1)c1ccc(Cl)cc1 | i | i | i | -5.4* | i | -4.24 | i | i
O=C(OCC(=O)N1CCCc2ccccc21)c1ccc(Cl)nc1 | i | i | i | i | i | -0.76 | / | /
CCCCn1c(SCn2nnc3ccccc3c2=O)nc2cc(S(N)(=O)=O)ccc21 | i | i | i | -6.24* | i | -0.89 | 48.8%* | i
CC(=O)OC(C(=O)NC1CCCCC1)c1ccc(C)cc1 (configuration not stated) | i | i | i | i | i | -1.38 | / | /
COc1ccc(-c2nnc3ccc(SCC(=O)NCc4ccco4)nn23)cc1 | i | i | i | i | i | 0.1 | / | /
O=S(=O)(Nc1nc2ccccc2nc1NCC1CCCO1)c1cc(Cl)ccc1Cl (configuration not stated) | i | i | i | -5.55* | i | 0.5 | 45.2%* | i
CC1CCCC(C)N1CCCNC(=O)c1nn(C)c2c1CSc1ccccc1-2 (configuration not stated) | i | i | i | -11.2* | i | 1.58 | 2.4%* | i
CNC(=O)[C@@H]1CCC(=O)N1 | / | / | / | / | i | / | / | /
Cc1ccc(CS(=O)Cc2ccc(C(=O)NC3CCCCCC3)o2)cc1 (configuration not stated) | i | i | i | -9.45* | i | 0.38 | 36.2%* | i
CCS(=O)(=O)C1=NN2C(=N)/C(=C\c3ccc(OS(=O)(=O)c4ccccc4)cc3)C(=O)N=C2S1 | i | i | i | -8.65* | i | 1.5 | 41.8%* | i
CCOC(=O)C1CCN(C(=O)CN(c2ccc(Cl)c(C(F)(F)F)c2)S(C)(=O)=O)CC1 | i | i | i | -6.36* | i | -0.52 | i | i
CCCN1Cc2cccc(C(=O)NCc3ccccc3OC)c2C1=O | i | i | i | -5.27* | i | -0.91 | 70.7%* | i
Cc1ccc(C(=O)/C=C/C(=O)O)cc1 | i | i | / | -5.77* | i | -0.77 | 26.2%* | i
CC1CCc2c(sc3ncnc(SCC(=O)Nc4ccc(C(=O)O)cc4)c23)C1 (configuration not stated) | i | i | i | i | i | 0.02 | / | /
CC(=O)N1CCSc2ccc(S(=O)(=O)NCCc3ccc(C)cc3)cc21 | i | i | i | i | i | -2.44 | / | /

Screening data: PubChem BioAssay, several laboratories
